PvdQ inh – P. aeruginosa PvdQ acylase inhibition; inhibition, % at 10 µM; AID 488965; purified PvdQ acylase, fluorescence plate reader; 0.063% of 340,000 active; in the data active = inhibition above about 30%, passing the limit was not always enough; inconclusive = no clear call, values can overlap the other calls
Wnt act – activators of Wnt/beta-catenin signaling | Wnt/beta-catenin reporter cell assay, activator, plate reader | activation, % at 9.35 µM | 1.2% of 300,000 active | AID 743398; in the data active = activation above about 30%, passing the limit was not always enough; inconclusive = no clear call, values can overlap the other calls
N-glyco inh – N-linked glycosylation inhibition; D54 ERlucT glycosylation luciferase reporter, 24 h; percent of 100 nM tunicamycin response; reporter increase, % at 12.5 µM; 0.23% of 360,000 active;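 active = mean luciferase reporter signal, scaled so untreated is 0 and the glycosylation-blocking control 100, at or above a set limit in every replicate; inconclusive = mean reaches the limit but not every replicate does; inactive = mean below the limit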;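 also: luciferase carries N-glycosylation sites so blocking glycosylation raises the light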
Vif inh – blocks HIV Vif function; HEK293T cells, Vif self-association by quenched fluorescence, imaging, 24 h; inhibition, % at 7.49 µM; 0.35% of 340,000 active; in the data active = inhibition above about 50%, passing the limit was not always enough; inconclusive = no clear call, values can overlap the other calls; inactive = below about 31%
MITF act – MITF TRPM1 promoter activation in melanoma cells. SK-MEL-5 TRPM1-promoter luciferase, 24 h; % of positive control, neutral wells = 0. activation, % at 12.5 µM. 0.75% of 300,000 active;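 active = mean activation of at least 80% with every replicate also reaching 80%; inconclusive = mean reaches 80% but some replicate falls short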
esBAF inh – SWI/SNF esBAF complex inhibition. mouse ES cells, Bmi1-luciferase knock-in reporter, 24 h; 100% = twice the neutral-well signal. reporter increase, % at 12.5 µM. 2% of 350,000 active. AID 602393; in the data active = activation above about 40%; inconclusive = no clear call, values can overlap the other calls;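 also: a rise in the Bmi1 reporter signal indicates esBAF inhibition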
Hits are given with their value; 0 = inactive; ? = inconclusive; - = not tested or not shown. In the library only some 2.9% were active in any assay of this set; here they are far more common.

SMILES | PvdQ inh | Wnt act | N-glyco inh | Vif inh | MITF act | esBAF inh
CNC[C@@H]1OCCCC[C@H](C)Oc2ccc(NC(=O)Nc3ccc(C(F)(F)F)cc3)cc2C(=O)N([C@H](C)CO)C[C@@H]1C | - | - | - | - | - | 0
CCC(=O)N1CCN(c2cc(C)ccc2C)CC1 | 0 | 0 | 0 | 50 | 0 | 0
Cn1c(-c2ccccc2F)cc2onc(-c3ccccc3)c2c1=O | 0 | 0 | 0 | 0 | 0 | 0
CCOC(=O)C1CCN(c2ccc(-c3cccs3)nn2)CC1 | 0 | 38.0 | 0 | 0 | 83.5 | 0
COc1ccc(NC(=O)c2c(F)c(F)c(F)c(F)c2F)cc1Cl | 0 | - | 0 | - | 0 | 0
COC(=O)c1ccc(CSc2nnc(N)s2)cc1 | 0 | - | 0 | 0 | 0 | 0
Cc1ccc(S(=O)(=O)N(C)C[C@@H]2Oc3ccc(NC(=O)Nc4cccc5ccccc45)cc3C(=O)N([C@H](C)CO)C[C@@H]2C)cc1 | - | - | - | - | - | 0
Cc1ccccc1C(=O)c1cccn1CC(=O)NCc1ccc(F)cc1 | 0 | 0 | 0 | 0 | 0 | 0
CCCNC(=O)C[C@@H]1C[C@H]2c3cc(NC(=O)Cc4ccncc4)ccc3O[C@H]2[C@@H](CO)O1 | - | - | - | - | - | 0
COc1cc(/C=N/NC(=O)c2cc(-c3ccco3)nc3ccccc23)cc(OC)c1O | 0 | 0 | 0 | 0 | 0 | -
C[C@H](CO)N1C[C@H](C)[C@@H](CN(C)S(=O)(=O)c2cn(C)cn2)Oc2c(cccc2N(C)C)C1=O | - | - | - | - | - | 0
CC(C)(C)c1ccc(C(=O)c2cn[nH]c2-c2ccccc2O)cc1 | 0 | 0 | 0 | 0 | 0 | 63
CCNc1nc(N)c(C(=O)c2ccc(Cl)s2)s1 | 0 | 58 | 0 | 0 | - | 43
Cn1c(=O)[nH]c(=O)c2c1nc(NN)n2CCOc1ccccc1 | 0 | 0 | 61 | 0 | 0 | 0
O=C(NNC(=S)Nc1ccccc1)c1ccc2ncccc2c1 | 0 | 0 | 0 | 0 | 0 | -
c1ccc(-c2nc3c4ccccc4ccn3c2CN2CCOCC2)cc1 | 0 | 49 | 0 | 0 | 0 | 0
COc1ccc(/C=C/C(=O)NC(=S)N2CCN(c3ccccc3OC)CC2)cc1 | 0 | 0 | 0 | 0 | - | 77
NC(=O)c1cccc(-c2noc(-c3ccccc3F)n2)c1 | 0 | 0 | 0 | 0 | 0 | 0
CCCN1[C@@H]2c3ccc(-c4ccc(OC)cc4)c(=O)n3C[C@@H]2[C@@H](CO)[C@@H]1C(=O)N(C)C | - | - | - | - | - | 0
COc1ccc(C(=O)Nc2cc(C(C)=O)c(/C=C/N(C)C)oc2=O)cc1 | 0 | 0 | 0 | 0 | 0 | 0
CC(C)c1ccc2nc(N)sc2c1 | 0 | 0 | 0 | 0 | 92.0 | 0
CC1=CC(C)[C@H](/C=N/n2c(=O)[nH]c3c([nH]c4ccc(C)cc43)c2=O)C(C)C1 (stereo partly drawn) | 0 | 0 | 60.1 | 0 | 0 | 0
N#C/C(=N\Nc1ccccc1)C(=N)N1CCCCCC1 | 0 | 42 | 0 | 0 | 0 | 0
c1csc(-c2ccc(N3CCOCC3)nn2)c1 | 0 | 33.5 | 0 | 0 | 0 | 0
CN(CCc1ccccn1)c1ccccc1 | 0 | 0 | 0 | 0 | 0 | 48
SMILES | PvdQ inh | Wnt act | N-glyco inh | Vif inh | MITF act | esBAF inh
CCOc1cc(C2Nc3ccccc3C(=O)N2c2ccccc2)ccc1O (stereo not drawn) | 0 | 0 | 0 | 0 | 0 | 45
C[C@@H]1CN([C@@H](C)CO)C(=O)c2cc(NS(=O)(=O)c3ccc(F)cc3)ccc2O[C@@H]1CN(C)Cc1ccncc1 | - | - | - | - | - | 0
c1ccc2c(c1)NC(c1ccncc1)n1c-2nc2ccccc21 (stereo not drawn) | 0 | 56 | 0 | 0 | 0 | -
COc1ccc(NC(=O)Nc2ccc3c(c2)CC(=O)N([C@H](C)CO)C[C@H](C)[C@@H](CN(C)C(=O)Nc2ccc(F)cc2)O3)cc1 | - | - | - | - | - | 0
CC(=O)N(C)C[C@@H]1Oc2ncc(C#CC(C)(C)O)cc2C(=O)N([C@H](C)CO)C[C@@H]1C | - | - | - | - | - | 0
COc1ccc2nc(C)cc(NCc3ccc(F)cc3)c2c1 | 0 | 0 | 0 | 90.8 | 0 | -
COc1ccc(C(=O)c2c[nH]c(C(=O)NCCCn3ccnc3)c2)cc1 | 0 | 39.7 | 0 | 0 | 0 | 0
CC(=O)c1ccc(-n2c(SCC(=O)c3c[nH]c4ccccc34)nc3ccccc3c2=O)cc1 | 0 | 44.8 | 0 | 0 | 0 | -
CC(C)C(=O)Nc1ccc2c(c1)C(=O)N(C)[C@@H]1CC[C@@H](CC(=O)NCCc3ccccc3)O[C@@H]1CO2 | - | - | - | - | - | 0
Cc1ccc(S(=O)(=O)Nc2ccc3c(c2)CC(=O)N([C@H](C)CO)C[C@@H](C)[C@H](CN(C)C(=O)NC2CCCCC2)O3)cc1 | - | - | - | - | - | 0
O=C(COC(=O)c1cc(Cl)ccc1O)c1ccc2c(c1)OCO2 | 0 | ? | 0 | 0 | ? | -
CN1CCN(C(c2ccc(C(F)(F)F)cc2)c2cc(Cl)c3cccnc3c2O)CC1 (stereo not drawn) | - | 0 | - | - | - | -
COc1ccc(-c2nc3c4ccccc4ccn3c2CN2CCOCC2)cc1OC | 0 | 0 | 0 | 0 | 0 | 57
CCN(CC)CCNC(=O)c1cc2c(-c3ccc(Cl)cc3)nn(C)c2s1 | 0 | 0 | 36 | 0 | 0 | 0
Cc1cnc(C(=O)Nc2ccc(N3CCOCC3)cc2)cn1 | 0 | - | 0 | 0 | 0 | 0
NS(=O)(=O)OCC1CCCCC1 | 0 | 0 | 0 | 0 | 0 | 0
